# ± gives the standard deviation. The full ranking holds about 8,200 sequences; the median of “pre-steady-state target cleavage rate” is about 0.024, and the highest 2% start at about 1.3. The entries come from a sample that favours the highest values as a whole.
# Test system: MIWI (PIWIL1) piRISC loaded with L1MC piRNA (30 nt)
# Assay: pre-steady-state target cleavage rate (min^-1); MIWI and MILI are mouse PIWI proteins and EfPiwi is from a freshwater sponge; tags in brackets are library labels; higher = faster piRNA-guided slicing of the target
# Conditions: guide: L1MC piRNA 5'p-UAACUAAAUACUAUGCAAGCUGUAGGUCCU
# Description: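 Cleave-'n-Seq: a library of target RNAs (target site embedded in constant flanks, ACAGCATTCCGCGTTAGTGATATCCG... 5' flank; DNA-blocked outside the site) at 0.1 nM was incubated with 1 nM active mouse MILI or MIWI piRISC (synthetic 5'-monophosphorylated piRNA guide) with or without 500 nM mouse GTSF1 at 33 °C for 1 min to 16 h. Uncleaved targets were sequenced and normalised to non-target controls, and the pooled three trials were fitted to a burst-and-steady-state model to give the pre-steady-state cleavage rate (min^-1; k3 is constrained to at most 1e-4). Sequence is the target site only; target names encode pairing extent (gX:gY) and contiguous / 1-mismatch / 2-mismatch / bulge geometry. Fits with R² ≤ 0 are excluded.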
# [1] = auxiliary factor: 500 nM mouse GTSF1
# [2] = auxiliary factor: none (no GTSF1)
Sequence,pre-steady-state target cleavage rate [1],pre-steady-state target cleavage rate [2]
AGCACCUACAGCUUGCAUACUAUUUAGUUA,0.471 ± 0.099,0.00711 ± 0.0024
UCCACCUACUGCUUGCUUAGUAUUUAGUUA,0.816 ± 0.029,0.0276 ± 0.0058
UCGAGCUACAGCAUGCAUAGUAUUUAGUUA,1.19 ± 0.054,0.0332 ± 0.0062
UGGACCUAGCAGCUUGCAUAGUAUUUAGUUA,1.59 ± 0.13,0.0734 ± 0.014
UCCUGGAACAGCUUGCACAGUAUUUAGUUA,1.01 ± 0.035,0.0853 ± 0.018
UCCUCCUACAGCUUGCAUAGUAUCUUAGUUA,0.96 ± 0.045,0.016 ± 0.0044
UGGACCUACACCUUGCAUAGUAUUUAGUUA,1.23 ± 0.045,0.0585 ± 0.0088
UCCUGGAACAGCUUGCAUAGUAUUAUGUUA,0.169 ± 0.023,0.013 ± 0.0044
UGGACCUCCAGCUUGCAUAGUAUUUAGUUA,1.39 ± 0.054,0.08 ± 0.014
UCCUGCUACUGCUUGCAUAGUAUAUAGUUA,0.226 ± 0.024,0.0142 ± 0.0034
UCGUCCUUCAGCUUGCAUAGUAUUUAGUUA,1.41 ± 0.038,0.0596 ± 0.01
UCGACCUACAGCUGUGCAUAGUAUUUAGUUA,1.42 ± 0.073,0.0386 ± 0.0081
UCGACCUACACGCUUGCAUAGUAUUUAGUUA,1.23 ± 0.063,0.0454 ± 0.0074
UCCUCCUACAGCUUGCAUACUAUUUACUUA,0.197 ± 0.023,0.018 ± 0.0033
UCGUGCUACAGCUUGCAUAGUAUUUAGUAA,0.926 ± 0.053,0.0286 ± 0.0054
UCCUGGAUGUGCUUGCAUAGUAUUUUGAAA,0.0177 ± 0.0092,0.00406 ± 0.0024
UGGACCUACACUUGCAUAGUAUUUAGUUA,1.33 ± 0.082,0.045 ± 0.0091
UGGACUACAGCUUGCAUAGUAUUUAGUUA,1.34 ± 0.053,0.0823 ± 0.013
UCCUGGAACAGGUUGCAUAGUUUUUAGUUA,0.167 ± 0.016,0.0162 ± 0.0044
UCCUGGAACAGCUUGGUAAGUAUUUAGUUA,0.00797 ± 0.0031,

Sequence,pre-steady-state target cleavage rate [1],pre-steady-state target cleavage rate [2]
UCGAGCUUCAGCUUGCAUAGUAUUUAGUUA,1.12 ± 0.046,0.0555 ± 0.0099
UCCUGGAACUGCUAGCAUAGUAUUUAGUUA,0.534 ± 0.037,0.00949 ± 0.0035
UCGACCUACUGCUUGCAUAGUAUUUAGUAA,0.797 ± 0.036,0.0434 ± 0.0074
UCCUGCUACAGCUCUGCAUAGUAUUUAGUUA,0.851 ± 0.058,0.0138 ± 0.003
UCCUGCUACAGCUUGCAUAGUAUUUUCAUA,0.295 ± 0.055,
UGGACCUACAGCUAGCAUAGUAUUUAGUUA,1.41 ± 0.074,0.0334 ± 0.0077
UCCUCCUACAGCUUGCAUAGUAAUUAGAUA,0.297 ± 0.047,0.00556 ± 0.0028
UCCUCCUUCAGCAUGCAUAGUAUUUAGUUA,1.01 ± 0.043,0.0155 ± 0.0034
UCGACCAUGAGCUUGCAUAGUAUUUAGUAA,0.804 ± 0.049,0.0343 ± 0.0083
UCCUGGAACAGCUUGCAUAGUAUUUAGUAA,0.685 ± 0.046,0.0337 ± 0.0083
UCGUCCUACUGCUUGCAUAGUAUUUAGUUA,1.14 ± 0.048,0.0572 ± 0.0094
AGGACCUAGAGCUUGCAUAGUAUUUUCAAA,0.0396 ± 0.013,
UCGACCUACAGCUGCAUAGUAUUUAGUUA,1.3 ± 0.079,0.00665 ± 0.0025
UGGACCUACAGCAUGCAUAGUAUUUAGUAA,0.977 ± 0.075,0.0303 ± 0.0065
UGGACCUACAGGUUGCAAAGUAUUUAGUUA,1.33 ± 0.082,0.02 ± 0.0043
UCCUGGAACAGCUUCCAUAGUAUUUAGAAA,0.00998 ± 0.0048,
UCCUGGAACAGCUUGCAUAUAUUUAGUUA,0.0784 ± 0.011,0.0034 ± 0.0028
UGGACGUACAGCUUGCAUAGUAUUUUCAAA,0.213 ± 0.034,0.00471 ± 0.0022
UUGACCUACAGCUUGCAUAGUAUUUAGUUA,1.16 ± 0.061,0.0724 ± 0.012
UCCUGCUACAGCUUGCAUAGUCUUUAGUUA,0.279 ± 0.034,0.0195 ± 0.0047

Sequence,pre-steady-state target cleavage rate [1],pre-steady-state target cleavage rate [2]
UGGACCUACAGCAUGGAUAGUAUUUAGUUA,1.47 ± 0.1,0.0301 ± 0.0054
UCCUGGUUCAGCUUGCAUAGUUUUUAGUUA,0.242 ± 0.031,0.0386 ± 0.0094
UCCUGGAUGUCCUUGGAUAGUAUUUUGUUA,0.0668 ± 0.017,
UCCUCCUACUGCUUGCUUAGUAUUUAGUUA,1.06 ± 0.04,0.03 ± 0.0053
UCGACCUACAGCUUGUAUAGUAUUUAGUUA,1.7 ± 0.074,0.0725 ± 0.015
UCCUCGAACAGCUUGCAUAGUAUUUAGUUA,1.39 ± 0.039,0.0825 ± 0.015
UCCUGGUAGACCUUGCAUAGUAUUUAGUUA,0.46 ± 0.042,0.00968 ± 0.0029
UGGACCUACAGCCUUGCAUAGUAUUUAGUUA,1.21 ± 0.081,0.0496 ± 0.0085
UCGUCCUACAGCAUGCAUAGUAUUUAGUUA,1.26 ± 0.047,0.0282 ± 0.0049
AGGACCAACAGCUUGCAUAGUAUAUAGUUA,0.775 ± 0.054,0.0604 ± 0.013
UCCUCCUAGAGCUUGCUUAGUAUUUAGUUA,1.04 ± 0.059,0.0213 ± 0.0041
UCCUGGUACACCUUGCAUAGUAAUUAGUUA,0.546 ± 0.1,0.00728 ± 0.0025
UCCUCCAACAGCUUGGAUAGUAUUUAGUUA,1.3 ± 0.053,0.0527 ± 0.0092
UGGACCUACAGCUUGCAUAGUAUUUAGUGA,1.12 ± 0.064,0.0575 ± 0.011
UCCUCCUACAGCUUCGAUAGUAUUUAGUAA,0.263 ± 0.031,
AGGACCUUCAGCUUGCUUAGUAUUUAGUUA,1.44 ± 0.055,0.0546 ± 0.01
UGGACCUACAGCUUGUCAUAGUAUUUAGUUA,0.706 ± 0.1,0.00373 ± 0.0033
UCCUCCUUCUGCUUGCAUAGUAUUUAGUUA,1.18 ± 0.038,0.0546 ± 0.0091
UCCUCCUACAGCUUGCAUUGUAUUUACUUA,0.388 ± 0.031,0.0162 ± 0.0032
